# In PubChem BioAssay AID1445 (SRMLSC, 2008):
# The campaign covered roughly 220,000 compounds. About 910 (0.41%) were called active. The list comes from a sample in which actives are over-represented; it also holds similar structures and randomly drawn compounds. Results with a measured potency or affinity are listed apart. Values without a mark were called inactive.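 Rule for the calls: active = primary inhibition above the hit cutoff, then over 50% inhibition at one or more dose response concentrations (cut at about 23% in these data, passing the limit was not always enough); inconclusive = conflicting primary data, or primary hits not chosen for dose response; inactive = low primary inhibition, or under 50% at every dose.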
# Target: Aminopeptidase N (Plasmodium falciparum (isolate 3D7)) (UniProt O96935)
# Sequence (O96935 whole entry, looked up): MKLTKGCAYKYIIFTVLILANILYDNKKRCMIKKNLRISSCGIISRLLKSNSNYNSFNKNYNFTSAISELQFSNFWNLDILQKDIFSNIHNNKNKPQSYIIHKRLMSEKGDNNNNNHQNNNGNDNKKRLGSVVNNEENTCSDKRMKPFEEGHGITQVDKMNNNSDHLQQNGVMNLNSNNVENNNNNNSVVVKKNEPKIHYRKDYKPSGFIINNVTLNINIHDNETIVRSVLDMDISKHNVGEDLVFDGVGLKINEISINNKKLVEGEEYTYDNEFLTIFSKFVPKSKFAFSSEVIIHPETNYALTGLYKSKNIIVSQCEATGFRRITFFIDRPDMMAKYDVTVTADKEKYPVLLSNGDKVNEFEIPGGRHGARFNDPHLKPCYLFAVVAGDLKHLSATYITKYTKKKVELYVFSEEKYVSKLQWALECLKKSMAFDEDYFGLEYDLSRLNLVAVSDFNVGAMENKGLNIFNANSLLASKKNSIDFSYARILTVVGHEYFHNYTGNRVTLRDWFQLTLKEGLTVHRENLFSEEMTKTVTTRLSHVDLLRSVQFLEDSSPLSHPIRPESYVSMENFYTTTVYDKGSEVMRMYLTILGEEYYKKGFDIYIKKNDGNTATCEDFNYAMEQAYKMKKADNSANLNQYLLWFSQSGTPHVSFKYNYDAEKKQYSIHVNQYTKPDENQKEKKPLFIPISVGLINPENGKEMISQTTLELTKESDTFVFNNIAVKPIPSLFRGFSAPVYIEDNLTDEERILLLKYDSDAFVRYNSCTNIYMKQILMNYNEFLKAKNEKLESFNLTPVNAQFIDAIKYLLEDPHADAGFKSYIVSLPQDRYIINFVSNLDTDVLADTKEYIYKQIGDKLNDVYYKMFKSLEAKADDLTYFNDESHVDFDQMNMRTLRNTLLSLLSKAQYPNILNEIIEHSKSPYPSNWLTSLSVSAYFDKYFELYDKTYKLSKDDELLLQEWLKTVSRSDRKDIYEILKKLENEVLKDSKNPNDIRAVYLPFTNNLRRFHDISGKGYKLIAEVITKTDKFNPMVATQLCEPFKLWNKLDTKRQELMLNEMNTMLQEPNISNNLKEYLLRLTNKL
# Test: P. falciparum M1AAP inhibitors, biochemical, fluorogenic H-Leu-NHMec substrate, 1536-well (AID 1445);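 note: plate controls were DMSO full reaction for no effect and no enzyme background for full effect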
# Conditions: recombinant M1AAP, H-Leu-NHMec fluorogenic kinetic assay; at 30 µM, stronger effect = higher value unless noted
row,Compound,inhibition
1,O=C(Nc1ccc2c(c1)OCO2)C1CCCN(S(=O)(=O)c2cccs2)C1 (configuration not stated),13.9%
2,CC(C)C1C(C#N)=C(N)Oc2n[nH]c(-c3cccs3)c21 (configuration not stated),5.75%
3,CCc1nc(NCCN)c(C#N)c2c1CSC(C)(C)C2,-0.7%
4,O=C(NCc1ccccc1)C1=C[C@H](c2coc3ccccc3c2=O)C[C@H](OCCCCO)O1,6.04%
5,O=C(NC(=S)NC1C2CC3CC(C2)CC1C3)C12CC3CC(CC(C3)C1)C2 (configuration not stated),5.47%
6,COc1ccc(-c2cc(-c3cccnc3)c(C#N)c(N)n2)cc1,11.1%
7,Cc1ccc(NC(=O)CSc2nnc(-c3ccco3)c(-c3ccco3)n2)cc1,25% (active)
8,COc1ccc(CCNC(=O)COC(=O)c2ccc(N3CCCC3=O)cc2)cc1,-2.72%
9,Cn1ncc(Br)c1C(=O)Nc1ccc(Br)cn1,-3.07%
10,Cc1ccc2nc(-c3ccc(SCC(=O)N4CCc5ccccc54)nc3)[nH]c2c1,4.65%
11,COc1cccc(NC(=O)COc2ccccc2C(N)=O)c1,-6.65%
12,CC(C)(C)NC(=O)CSc1nnc(Cc2ccccc2)n1CC1CCCO1 (configuration not stated),2.88%
13,Cc1c(C)c2cc(Cl)c(O)c(CN3CCCCC3)c2oc1=O,36%
14,c1ccc2c(c1)N1CCN=C1N2CCN1CCCCC1,5.87%
15,CC(=O)CC(c1ccc([N+](=O)[O-])cc1)c1c(O)c2ccccc2oc1=O (configuration not stated),0.61%
16,COC(=O)c1cc2sccc2n1CC(=O)N(C)c1ccccc1,4.58%
17,Cc1nc(/C(=N/O)C(N)=O)cs1,3.08%
18,COc1ccccc1C(=O)N1CCN(Cc2cn[nH]c2-c2ccc(F)cc2F)CC1,3.76%
19,Fc1ccccc1-c1nc2nc3ccccc3nc2n1CC1CCCO1 (configuration not stated),14.5%
20,O=c1cc(-c2ccccc2)c2cc(Cl)c(O)c(CN3CCOCC3)c2o1,5.98%
21,O=c1nc(/C=C/c2ccc(-c3ccc(F)cc3)o2)cc(C(F)(F)F)[nH]1,27.6% (active)
22,C[C@H](NC(=O)c1ccco1)C(=O)Nc1ccc(S(=O)(=O)N2CCCC2)cc1,-6.98%
23,O=C(NCc1ccco1)c1cccc(F)c1,4.04%
24,CC(C)CN1C(=O)/C(=C/c2c(N3CCc4ccccc4C3)nc3ccccn3c2=O)SC1=S,2.88%
25,COc1ccc(C(c2c(C)n(C)n(-c3ccccc3)c2=O)c2c(C)n(C)n(-c3ccccc3)c2=O)cc1O,2.02%
26,CCOC(=O)C1=C(O)/C(=C/c2cc(OC)c(OC)c(OC)c2)SC1=Nc1ccc(OC)cc1,0.13%
27,CCc1cc(=O)oc2cc(C)c(CN3CCCC(C)C3)c(O)c12 (configuration not stated),2.92%
